CYP2C9 activ – activators of human CYP2C9; P11712; activation factor at 5 µM; hit rate 1.4% among 96,000; recombinant CYP2C9, luciferin-H conversion, luminescence; stronger effect = higher value; factor 1 = untreated enzyme, 0 = blocked;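 active = activation factor of 2 or more for CYP2C9 at a 5 µM dose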;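 also: 0 = sulfaphenazole-blocked wells and 1 = vehicle-only wells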
CYP2C19 inh – blocks human cytochrome P450 2C19. CYP2C19 Supersomes, luciferin-H EGE luminescence, 30 min. inhibition, % at 5 µM. hit rate 21% among 96,000;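 active = CYP2C19 inhibition above a set limit at 5 µM in the primary screen, cut at about 50% in these data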;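 also: plate controls were negative control wells for no effect and 2.5 mM tranylcypromine positive control for full effect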
Target sequence (P33261 whole entry, looked up): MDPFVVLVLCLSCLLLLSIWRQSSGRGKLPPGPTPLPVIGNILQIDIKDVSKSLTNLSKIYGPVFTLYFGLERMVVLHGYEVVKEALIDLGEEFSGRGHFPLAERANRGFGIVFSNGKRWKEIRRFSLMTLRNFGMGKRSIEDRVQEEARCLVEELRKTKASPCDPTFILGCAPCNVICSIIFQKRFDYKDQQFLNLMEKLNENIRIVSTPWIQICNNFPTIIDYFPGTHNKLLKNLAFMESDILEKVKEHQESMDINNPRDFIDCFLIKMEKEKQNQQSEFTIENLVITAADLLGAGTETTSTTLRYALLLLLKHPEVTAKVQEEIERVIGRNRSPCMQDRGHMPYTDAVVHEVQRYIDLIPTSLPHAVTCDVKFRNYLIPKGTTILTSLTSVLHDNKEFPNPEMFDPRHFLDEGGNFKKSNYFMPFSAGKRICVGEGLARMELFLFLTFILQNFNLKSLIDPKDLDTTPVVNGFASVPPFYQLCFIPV
PTK2B oligo ant – antagonists of human Pyk2 oligomerization. Q14289. Q293 cells, Pyk2 FERM NanoBiT luminescence; stronger effect = lower value. z-score (the deposit names both 25 µM and 10 µM). hit rate 0.83% among 99,000;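 active = Z-score of -3 or lower, scaled per plate to the spread of control and sample wells; inactive = z-score above -3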;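 also: negative z-score means lost luminescence so less FERM oligomerization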
CYP2C9 inhib – inhibitors of human CYP2C9. hit rate 20% among 96,000. P11712. CYP2C9 Supersomes, luciferin-H conversion, luminescence. AID 777. inhibition, % at 5 µM;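 active = blocking of liver enzyme CYP2C9 beyond about 50% at 5 µM, limit read from the data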
CYP2C19 activ – cytochrome P450 2C19 (human) activation; P33261; recombinant CYP2C19, luciferin-H EGE luminescence; stronger effect = higher value; 0 = fully inhibited enzyme, 1 = untreated enzyme; activation factor at 5 µM; 96,000 tested, under 10 active; AID 1025;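 active = activation factor of at least 2 at 5 µM in the primary screen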;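 also: 0 = wells with 2.5 mM tranylcypromine and 1 = vehicle-only wells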
An asterisk follows results filed as active; · = no result shown. Most compounds without a hit are left out; they make up all but 28% or so of the library.

SMILES | CYP2C9 activ | CYP2C19 inh | PTK2B oligo ant | CYP2C9 inhib | CYP2C19 activ
Cc1nn(C)cc1CNC(=O)c1cnn2c(C(F)F)cc(C3CC3)nc12 | 0.5 | 33.5 | -0.03 | 45.8 | 0.7
O=C(Nc1ccn(-c2ccccc2)n1)c1ccc(S(=O)(=O)N2CCCCCC2)cc1 | 0.5 | 52.7* | 0.05 | 46.5 | 0.5
CCN(Cc1cc2cc(OC)ccc2[nH]c1=O)C(=O)c1ccncc1 | 0.3 | 73.6* | -0.8 | 68.5* | 0.3
CN(C)S(=O)(=O)N1CCN(c2ccccc2)CC1 | 0.5 | 86.1* | 0.76 | 49.9 | 0.1
N#Cc1ccc(N2Cc3ccccc3C2=NC(=O)c2cccnc2Cl)cc1 | · | · | 0.31 | · | ·
CCCc1cc2c(cc1NC(=O)c1ccc(C)cc1)OCO2 | 0.6 | 98.2* | -0.04 | 40.6 | 0
O=C(NCCC1=CCCCC1)N[C@@H](Cc1ccccc1)C(=O)O | 1 | 6.7 | 0.62 | -1.4 | 0.9
CC(C)(C)c1ccc(C(=O)N/C(=C\c2cccs2)C(=O)NCc2ccco2)cc1 | 0.4 | 6.7 | -1.65 | 56.5* | 0.9
CCC1(c2ccc(F)cc2)NC(=O)N(CC(=O)N2CCOCC2)C1=O (stereo not drawn) | 1.1 | -1.7 | 0.82 | -6.7 | 1
CCCOC1(NC(=O)c2ccccc2)C(C)=CC(=O)C=C1C | 1.1 | 25.9 | 1.69 | -8.7 | 0.7
Cc1ccc(S(=O)(=O)N/N=C\c2cc([N+](=O)[O-])ccc2Cl)cc1 | 0.6 | 62.2* | -0.07 | 37.1 | 0.4
CCc1nc(Nc2ccc3c(c2)OCO3)c2oc3ccccc3c2n1 | 0.3 | 51.3* | -2.64 | 75.0* | 0.5
O=C(c1c(O)c2ccccc2oc1=O)C1CCCCC1 | 0.4 | -4.9 | 0.67 | 64.9* | 1
CCc1ccc(NC(=O)CN2CCc3ccccc3C2)cc1 | 0.1 | 92.3* | 0.07 | 89.8* | 0.1
O=C(c1cc(-c2ccccc2Cl)on1)N1CCN(C(=O)c2ccco2)CC1 | 2.2* | 31.8 | 0.73 | -119.2 | 0.7
Nn1c(SCC(=O)NC2CCCc3ccccc32)nnc1-c1cccs1 (stereo not drawn) | 0.5 | 40.3 | 1.79 | 48.5 | 0.6
CC(C)c1ccc(NC(=O)CSc2nnc(-c3ccccn3)n2C)cc1 | 0.6 | 14.6 | -0.58 | 39.6 | 0.9
CCOC(=O)c1c(NC(=O)CSc2nnc3c(n2)[nH]c2ccc(F)cc23)sc(C(C)=O)c1C | 0.2 | 64.0* | 0.32 | 75.7* | 0.4
CCn1c(-c2cccnc2Cl)nc2ccccc21 | 1.9 | 31.5 | 0.09 | -92.8 | 0.7
CC1CCN(S(=O)(=O)c2ccc(Cl)cc2Br)CC1 | 1.7 | 67.6* | -0.24 | -70.9 | 0.3
CCCc1cc(=O)oc2cc(Oc3ncccn3)ccc12 | 0.6 | 87.6* | 0.98 | 37.1 | 0.1
Cc1cc(C(=O)OCC(=O)NCCC(C)C)c2ccccc2n1 | 2.4* | 21.1 | -0.12 | -137.0 | 0.8
N#CC1=C(N)S[C@H](C(=O)C23CC4CC(CC(C4)C2)C3)[C@H]1c1ccncc1 | 0.6 | 66.5* | -0.84 | 41.2 | 0.3
COc1ccc(C2C(C(C)=O)=C(C)Nc3ncnn32)cc1OC (stereo not drawn) | 1 | -9.6 | -0.02 | 1.7 | 1.1
CCN1CCN(C(c2ccc(OC)c(OC)c2)c2nnnn2C(C)(C)C)CC1 (stereo not drawn) | 1 | -13.1 | 0.56 | -2.9 | 1.1
SMILES | CYP2C9 activ | CYP2C19 inh | PTK2B oligo ant | CYP2C9 inhib | CYP2C19 activ
Cc1cccc(NC(=S)NC(NC(=O)OCc2ccccc2)C(Cl)(Cl)Cl)c1 (stereo not drawn) | 0.2 | 76.7* | -2.5 | 75.7* | 0.2
CC(C)(C)c1ccc(C(=O)NNC(=O)Cc2cccc3ccccc23)cc1 | 0.4 | 17.1 | -0.28 | 58.5* | 0.8
Cc1ccccc1CNC(=O)c1ccccc1C(=O)O | · | · | 1.23 | · | ·
Cc1nc(NC(=O)c2cc(-n3cnnc3)ccc2Cl)ccc1Br | · | · | 0.51 | · | ·
Clc1ccc2[nH]cc(-c3nnnn3-c3ccc4ccccc4c3)c2c1 | 1.2 | -5.3 | -3.17* | -16.2 | 1.1
CCOC(=O)N1CCC(n2c(SCC(=O)N3CCC(C)CC3)nc3ccccc3c2=O)CC1 | 0.4 | 57.4* | -1.1 | 59.9* | 0.4
COc1ccc(CCNS(=O)(=O)c2cccc3nsnc23)cc1OC | · | · | 0.8 | · | ·
N#CCCn1c(C2CCCCC2)nc2ccccc21 | 1.2 | -18.0 | 0.43 | -16.9 | 1.2
Cc1cccc(CSCc2nnc(N)s2)c1 | 1.1 | 36.6 | 0.34 | -12.2 | 0.6
CS(=O)(=O)N(Cc1ccccc1)c1ccc(C(=O)N2CCOCC2)cc1 | 0.7 | 8.1 | 0.73 | 27.3 | 0.9
Cc1c(N=Cc2c(O)n(Cc3ccco3)c(=O)c3ccccc23)c(=O)n(-c2ccccc2)n1C | 0.2 | 56.1* | -1.95 | 81.4* | 0.4
CC(C)C(=O)Nc1cccc(NC(=S)NC(=O)c2ccccc2Cl)c1 | 1.1 | 26.5 | -0.93 | -7.4 | 0.7
O=C(NCCc1ccccc1)c1cnn2c(C(F)F)cc(C3CC3)nc12 | 0.5 | 86.9* | -1.59 | 46.2 | 0.1
Cc1csc(SCC(=O)c2ccc(S(=O)(=O)N3CCOCC3)cc2)n1 | 0.6 | 47.6 | 0.86 | 39.9 | 0.5
CCN(CC)C(=O)C1CCCN(c2ccc([N+](=O)[O-])cc2/C=N/NC(=O)c2cccc(O)c2)C1 (stereo not drawn) | 0.1 | 89.2* | -1.39 | 93.2* | 0.1
c1cn(-c2ncnc3sc4c(c23)CCCC4)cn1 | 0.9 | 27.8 | -0.48 | 9.4 | 0.7
CCOC(=O)C1=C(CSc2nc(C)ccc2C#N)OC(N)=C(C#N)C1c1cccc(OC)c1OC (stereo not drawn) | 0 | 96.8* | -0.72 | 96.8* | 0
O=C(COc1ccccc1)NCC(=O)Nc1ccc(S(=O)(=O)NCc2ccco2)cc1 | 0.4 | -7.9 | 0.63 | 56.9* | 1.1
CCN(CC(=O)Nc1ccc2c(c1)OCCO2)S(=O)(=O)c1ccc(C)cc1 | 0.2 | 24.2 | -0.75 | 75.6* | 0.8
COc1ccc(OC)c(NC(=O)C2CC(=O)N(c3ccc(Br)cc3)C2)c1 (stereo not drawn) | 0.2 | 86.5* | 0.55 | 84.1* | 0.1
O=C(c1ccc2c(c1)OCO2)N1CCc2ccccc2C1 | 0.8 | 100.0* | 0.07 | 15.7 | 0
Cc1cc(N2CCCC2=O)c(N)cc1N | 1.2 | -14.0 | 0.74 | -18.3 | 1.1
CC(=O)NN1C(=O)/C(=C\c2ccc(C)cc2)SC1=S | 1 | 52.3* | 1.27 | -2.6 | 0.5
Cc1nc2ccccn2c1C(=O)NCc1cccnc1 | 0.9 | 48.9 | -0.39 | 9.2 | 0.5
COc1ccc(C(=O)OCC(=O)NCc2ccco2)cc1S(=O)(=O)N1CCN(c2cccc(Cl)c2)CC1 | 0 | 98.5* | -1.04 | 95.6* | 0
SMILES | CYP2C9 activ | CYP2C19 inh | PTK2B oligo ant | CYP2C9 inhib | CYP2C19 activ
COc1ccc(C(=O)C(CN2CCCC2)c2ccccc2)cc1 (stereo not drawn) | 0.8 | 16.9 | 0.34 | 17.7 | 0.8
CC(C)C1=NN(C(=O)c2ccccc2)C(O)(C(C)(C)C)C1 (stereo not drawn) | 0.9 | 15.7 | 2.1 | 5.1 | 0.8
CCc1ccc(/C=N/NC(=O)c2cc(C3CC3)nc3ccc(Br)cc23)s1 | 0.6 | 9.5 | -1.93 | 36.1 | 0.9
O=C(O)c1ccccc1OCCOc1ccccc1C(=O)O | 1.2 | -9.3 | 0.91 | -18.3 | 1.1
COc1cc(C)ccc1OCCOc1ccccc1Cl | 0.7 | 70.0* | -1.33 | 28.4 | 0.3
COc1cccc(NC(=O)CCN2CCN(c3ccccc3F)CC2)c1 | 0.7 | 37.9 | 0.4 | 33.0 | 0.6
Cc1ccc2c(c1)CCCN2C(=O)c1ccco1 | 1.2 | 12.8 | 0.08 | -22.8 | 0.9

Bioassay records from PubChem.
